The supplement of paper PMC3334620
Over roughly 33,000 sequences, “E-score (-0.5 to 0.5)” has its median near -0.054; the highest 2% begin near 0.35. The full list was thinned out, with the highest values kept by preference.

Molecular target: T1, Stb5 (UniProt P38699)
T1 sequence: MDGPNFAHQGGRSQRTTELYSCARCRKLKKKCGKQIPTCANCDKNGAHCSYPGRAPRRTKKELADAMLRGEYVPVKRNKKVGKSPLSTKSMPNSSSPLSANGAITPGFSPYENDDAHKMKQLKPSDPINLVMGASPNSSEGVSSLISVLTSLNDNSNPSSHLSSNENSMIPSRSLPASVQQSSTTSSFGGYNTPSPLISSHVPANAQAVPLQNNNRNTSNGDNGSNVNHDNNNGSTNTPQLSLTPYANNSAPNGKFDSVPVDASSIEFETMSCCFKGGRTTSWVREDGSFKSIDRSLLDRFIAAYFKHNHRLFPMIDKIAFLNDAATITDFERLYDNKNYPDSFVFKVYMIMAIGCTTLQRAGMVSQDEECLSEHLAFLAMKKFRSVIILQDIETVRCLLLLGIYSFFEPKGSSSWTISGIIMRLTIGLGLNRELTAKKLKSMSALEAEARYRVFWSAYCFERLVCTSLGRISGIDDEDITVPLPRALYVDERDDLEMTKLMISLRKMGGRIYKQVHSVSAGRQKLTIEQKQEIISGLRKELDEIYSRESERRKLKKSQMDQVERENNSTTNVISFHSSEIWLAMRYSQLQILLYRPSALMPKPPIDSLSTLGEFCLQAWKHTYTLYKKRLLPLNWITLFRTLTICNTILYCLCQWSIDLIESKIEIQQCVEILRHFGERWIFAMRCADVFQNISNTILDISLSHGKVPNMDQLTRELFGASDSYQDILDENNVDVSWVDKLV
Test: PBM E-score (8-mer binding enrichment) (E-score (-0.5 to 0.5)); higher = stronger / more preferred TF binding
Settings: protein concentration: 200 nM; construct: GST-full length
Procedure: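 Universal 'all 10-mer' protein binding microarrays (Agilent AMADID 015681) probed with GST-tagged S. cerevisiae TFs (full-length or DBD) made by in vitro transcription/translation (PURExpress), about 100-200 nM. Bound TF was detected with fluorescent anti-GST. Each ungapped 8-mer (which stands for itself and its reverse complement) is scored by the PBM enrichment score (E-score), a modified Wilcoxon-Mann-Whitney statistic from -0.5 to +0.5, computed with the Universal PBM Analysis Suite. Scale: above 0.35 generally sequence-specific binding.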

Sequence	PBM E-score
AAGGGGAA	-0.188
ATACCAAT	-0.00644
CACACCTC	-0.0997
CGCATTGC	-0.0359
AAAACACT	0.0252
CTGTCCGC	0.129
AGAACCAC	0.0238
CTCCGCTA	0.349
ATGCCGCA	0.25
AATGCGGA	0.2
ATGCCGTC	0.352
ACGGGGAT	0.415
CCCCCAAG	-0.233
CTCCGGTA	0.316
CGCGGTCC	0.356
CGGTCCGA	0.389
CGGCCGCA	0.235
TCCGCCGA	0.346
AACCGCTA	0.0216
ATCAAGGA	-0.12
CTCGATGC	-0.2
CGCGATCC	0.0632

Sequence	PBM E-score
GTCCGACA	0.403
CGCGGCAC	0.288
ACTAGCCC	0.15
GCGCCGCC	0.331
AAATCCGG	0.376
CGCAATAC	-0.0062
AGGGGGAC	-0.248
CAGCAGGG	-0.0502
GACTCCGC	0.333
CCGTATCA	0.145
AACCGTGT	-0.115
GCCTTCGA	-0.137
GACCGCGC	0.246
ATACACCG	0.402
AGCGGGAG	0.0448
AGCGGTTA	0.122
AGTGCCAC	-0.251
CTCGGACA	0.233
CAACCCCA	-0.221
CGGTGCGA	0.384
CGGTCCGC	0.298
AAGCTCCG	0.429

Sequence	PBM E-score
TACTTTGA	-0.207
CCATACCG	0.202
AGTACCGA	0.439
GCCGACAC	0.239
TCGTGGAA	0.00034
AGCGGTCC	0.327
AGCGAGAC	-0.0631
CCCCGGGG	0.393
AAAACACC	0.353
AGCCGCCC	0.144
CCTGGTCG	0.0613
CGCCGCCC	0.352
AGCGGGGA	0.375
GGGATATA	0.272
AACCGCCC	0.107
AACCCCGA	0.473
CCTGCCCC	0.0235
CACTGTAG	-0.25
GAAGGTCA	-0.15
CCCCCGAC	0.349
ATAATCCA	-0.0209
AGCCGCGC	0.173

Sequence	PBM E-score
AGATCAAG	-0.211
CCAACCTC	-0.111
ACCTGGAG	-0.133
CTTCCCTA	-0.161
GCGCGAAA	0.0664
CCCGCGCG	0.342
GGGACATA	0.132
CGGATCCG	0.124
GGCTAGTA	-0.139
ACGCTCCG	0.174
GGGGAGTA	0.0545
CCGCGGCA	0.367
CAACCCGG	0.0495
CCGGTGTC	0.408
CGCCTGGA	-0.0581
ATCACCGA	0.433
CAAACACC	0.352
TATGCACA	-0.16
CACCGTCC	0.407
GTCCCCGA	0.185
GATTAGTA	0.0787
